# Reference: PubChem BioAssay
# Results filed as inconclusive are left out. Calls of active or inactive are those of the source. Unless noted, how the calls were made is not given here.
# How the values were obtained:
# [1] = system: Aerobactin synthetase IucA (Klebsiella pneumoniae); assay: IucA aerobactin synthetase inhibitors, biochemical, Tocris library, absorbance (AID 1345561); settings: purified IucA enzyme assay, absorbance (OD) read-out; stronger effect = lower value;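 tested at 8 µM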;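 further: 100% = enzyme without compound and 0% = no enzyme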
# [2] = growth inhibition of DIPG glioma cells, dose response, cell-based, SU-DIPG-XVII, MIPE5.0, CellTiter-Glo, qHTS (AID 1347060; cut-off not given, nearly all actives have AC50 up to about 26 µM;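 on AC50: cells exposed to compound for 48 hours before viability readout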); settings: SU-DIPG-XVII viability, CellTiter-Glo ATP luminescence
# [3] = SU-DIPG-XXV glioma cell viability, MIPE5.0 library, qHTS (AID 1347068; cut-off not given, nearly all actives have IC50 up to about 30 µM;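 on IC50: cells exposed to compound for 48 hours before viability readout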)
# [4] = target: NAD(+) hydrolase SARM1 (Homo sapiens) (UniProt Q6SZW1); assay: SARM1 TIR NADase inhibitors, cell lysate, NAD-Glo luminescence (AID 1508614;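 active means compound whose remaining NAD level is above about 45 nM, limit read from the data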); settings: SAM-TIR HEK293T lysate NADase, at 1 µM, stronger effect = higher value
# [5] = differential killing of epithelial or mesenchymal cells, primary screen, imaging, PC-3E GFP, TEM4-18 mCherry, co-culture (AID 1345086;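 active means compounds killing one labelled cell type while sparing the other, by normalised counts and ratio limits, not self-fluorescent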;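 on all read-outs here: cells exposed to compound for 72 h before imaging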;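 on red/green cell ratio (normalised): normalised mesenchymal count divided by normalised epithelial count so high means epithelial killing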); settings: imaging cell counts, at 1 µM; for red/green cell ratio (normalised): actives lie on both sides, counts scaled to control wells, 1 = unselective
# [6] = growth inhibition of DIPG glioma cells, dose response, cell-based, JHH-DIPG-1, MIPE4.0, CellTiter-Glo, qHTS (AID 1347062; cut-off not given, nearly all actives have AC50 up to about 27 µM;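 on AC50: cells exposed to compound for two days before readout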); settings: JHH-DIPG-1 viability, CellTiter-Glo ATP luminescence
# [7] = circadian clock period modulators, cell-based, LOPAC library, luminescence reporter (AID 2774); settings: circadian reporter cells, at 7 µM, actives lie on both sides;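 further: values are relative to mean of DMSO wells on each plate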
# [8] = system: Hepatitis C virus NS3 helicase; assay: HCV NS3 helicase inhibitors, primary screen, biochemical, fluorescence polarization, LOPAC1280 library (AID 687035; in the data active means inhibition above about 37%); settings: Purified HCV NS3 helicase, Cy5-dT15 ssDNA binding fluorescence polarization; stronger effect = higher value; concentration not given here
# [9] = Cy5 fluorescence quenching or enhancement artefacts, artefact control for HCV NS3 helicase inhibitor project, biochemical, LOPAC1280 (AID 687037); settings: Cy5-DNA-NS3h complex fluorescence interference counterscreen
# [10] = phospholipid biosynthesis inhibitors in animal cells, primary screen, cell-based, LOPAC library, screen 4 (AID 1347384); settings: phospholipid biosynthesis inhibition screen, at 10 µM
# [11] = hESC survival regulators, cell-based (AID 493140); settings: human embryonic stem cell survival screen; stronger effect = higher value;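 further: cells exposed to compounds for four days before counting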
# [12] = LFS_MB_P medulloblastoma growth inhibition, cell-based, chromothripsis tumors, cisplatin or BGB combos (AID 1671449; in the data active means inhibition above about 80%;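 further: cells exposed for 96 hours; 0% = vehicle DMSO and 100% = killing by high DMSO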); settings: LFS_MB_P medulloblastoma cells
# [13] = HDN33 neuroblastoma growth inhibition, cell-based, chromothripsis tumors, cisplatin or BGB combos (AID 1671450; in the data active means inhibition above about 80%;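 further: cells exposed to compound for four days; 0% = vehicle DMSO and 100% = cell killing by high DMSO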); settings: HDN33 neuroblastoma cells, stronger effect = higher value
# [14] = ICB984 medulloblastoma cell growth inhibition, synergistic combos for chromothripsis tumors, cisplatin or BGB combos (AID 1671451); settings: ICB984 medulloblastoma cells, drug combinations, stronger effect = higher value;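 further: cells exposed for 96 hours before readout; 0% = vehicle DMSO and 100% = killing by high DMSO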
# [15] = LFS_MB_1R medulloblastoma cell growth inhibition, synergistic combos for chromothripsis tumors, cisplatin or BGB combos (AID 1671452; in the data active means inhibition above about 80%;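 further: cells exposed for 96 hours before readout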); settings: LFS_MB_1R medulloblastoma cells, stronger effect = higher value
# [16] = HTB85 osteosarcoma cell growth inhibition, synergistic combos for chromothripsis tumors, BGB or cisplatin IC20 combos (AID 1671453; in the data active means inhibition above about 80%;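 further: cells exposed for 96 hours before readout; 0% = vehicle DMSO and 100% = high DMSO killing control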); settings: HTB85 osteosarcoma cells, drug combinations, stronger effect = higher value
# [17] = MDA-MB-436 breast carcinoma cell growth inhibition, synergistic combos for chromothripsis tumors, BGB or cisplatin combos (AID 1671458); settings: MDA-MB-436 breast carcinoma growth inhibition, drug combinations, stronger effect = higher value;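 further: cells exposed for 96 hours; 0% = vehicle DMSO and 100% = killing by high DMSO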
# [18] = growth inhibition of BT084 medulloblastoma cells, cell-based, ICGC_MB145, cisplatin and BGB IC40 combos (AID 1671461; in the data active means inhibition above about 80%;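 further: cells exposed to drugs for 96 hours; 0% = vehicle DMSO and 100% = high DMSO full killing control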); settings: drug combinations, stronger effect = higher value
# [19] = growth inhibition of RCMB18 medulloblastoma cells, cell-based, cisplatin and BGB IC40 combos (AID 1671462; in the data active means inhibition above about 80%;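 further: cells exposed to compound for four days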); settings: stronger effect = higher value
# [20] = growth inhibition of CRL1545 osteosarcoma cells, cell-based, cisplatin and BGB IC20 combos (AID 1671464; in the data active means inhibition above about 80%;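 further: cells exposed to compound for 96 hours before readout; 0% = vehicle DMSO and 100% = high DMSO killing control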); settings: stronger effect = higher value
# [21] = measured here: epithelial PC-3E GFP cell survival
# [22] = measured here: mesenchymal TEM4-18 mCherry cell survival
# [23] = measured here: combination with BGB IC40, at 0.05 µM
# [24] = measured here: with BGB IC20 combination, at 0.5 µM
# [25] = measured here: with cisplatin IC20 combination, at 0.5 µM
# [26] = measured here: combination with cisplatin, at 0.5 µM
# Chain of NAD(+) hydrolase SARM1 (Homo sapiens) (Q6SZW1 whole entry, looked up): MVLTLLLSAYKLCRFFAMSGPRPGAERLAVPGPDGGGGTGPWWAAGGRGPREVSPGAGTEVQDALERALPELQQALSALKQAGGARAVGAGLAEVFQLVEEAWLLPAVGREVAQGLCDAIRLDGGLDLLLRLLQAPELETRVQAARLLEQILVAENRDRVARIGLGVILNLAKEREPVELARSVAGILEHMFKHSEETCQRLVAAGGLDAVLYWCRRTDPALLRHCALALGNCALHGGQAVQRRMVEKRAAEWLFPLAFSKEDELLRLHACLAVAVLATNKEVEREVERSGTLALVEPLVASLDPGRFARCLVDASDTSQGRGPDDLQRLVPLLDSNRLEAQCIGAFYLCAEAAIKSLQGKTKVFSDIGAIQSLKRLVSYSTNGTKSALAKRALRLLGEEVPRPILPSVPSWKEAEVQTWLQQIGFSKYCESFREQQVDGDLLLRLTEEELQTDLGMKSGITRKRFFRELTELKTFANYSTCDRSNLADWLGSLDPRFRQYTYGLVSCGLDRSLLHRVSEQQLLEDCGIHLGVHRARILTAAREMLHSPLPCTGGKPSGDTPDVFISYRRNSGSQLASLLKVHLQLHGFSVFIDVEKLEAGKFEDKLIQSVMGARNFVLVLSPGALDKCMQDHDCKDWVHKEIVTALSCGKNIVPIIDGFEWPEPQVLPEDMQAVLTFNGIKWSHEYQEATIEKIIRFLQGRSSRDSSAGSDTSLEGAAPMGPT
structure (smiles),measurement,setting,value
COc1cc(N)c(Cl)cc1C(=O)N[C@@H]1CCN(CCCOc2ccc(F)cc2)C[C@@H]1OC,remaining activity,[1],111% (inactive)
CCC(=O)NS(=O)(=O)c1ccc(-c2c(-c3ccccc3)noc2C)cc1,outcome,[2],inactive
same,outcome,[3],inactive
CCN(CC)CCOc1ccc(C(=C(Cl)c2ccccc2)c2ccccc2)cc1,remaining NAD,[4],10 nM (inactive)
COc1cccc2c1C(=O)c1c(O)c3c(c(O)c1C2=O)C[C@@](O)(C(=O)CO)C[C@@H]3O[C@H]1C[C@H](N)[C@@H](O)[C@H](C)O1,red/green cell ratio (normalised),[5],2.46 (active)
same,normalised cell number,[5]; [21],0.19
same,normalised cell number,[5]; [22],0.46
same,AC50,[2],0.332 µM (active)
same,AC50,[6],0.372 µM (active)
same,IC50,[3],9.34 µM (active)
same,remaining NAD,[4],10 nM (inactive)
COc1cc([C@@H]2c3cc4c(cc3[C@@H](O[C@@H]3O[C@@H]5CO[C@@H](C)O[C@H]5[C@H](O)[C@H]3O)[C@H]3COC(=O)[C@H]23)OCO4)cc(OC)c1O,AC50,[2],1.66 µM (active)
same,outcome,[6],inactive
same,outcome,[3],inactive
CN1CCc2cc(Cl)c(O)cc2[C@@H](c2ccccc2)C1,period change,[7],0.17 h (inactive)
same,inhibition,[8],-1% (inactive)
same,fluorescence ratio (interference),[9],1 (inactive)
same,remaining activity,[1],107% (inactive)
same,outcome,[10],inactive
CC[C@@H]1C(=O)OC[C@@H]1Cc1cncn1C,remaining activity,[1],110% (inactive)
CC(C)N=c1cc2n(-c3ccc(Cl)cc3)c3ccccc3nc-2cc1Nc1ccc(Cl)cc1,survival,[11],11.8 (inactive)
same,red/green cell ratio (normalised),[5],0.91 (inactive)
same,normalised cell number,[5]; [21],0.92
same,normalised cell number,[5]; [22],0.84
same,remaining NAD,[4],10 nM (inactive)
same,inhibition,"[12]; at 0.5 µM, stronger effect = higher value",-31% (inactive)
same,inhibition,"[12]; measured here: combination with BGB IC20, at 0.005 µM",13.3%
same,inhibition,"[12]; measured here: combination with BGB IC40, at 0.005 µM",-22.3%
same,inhibition,[12]; [23],-8.73%
same,inhibition,"[12]; measured here: combination with cisplatin, at 0.5 µM, stronger effect = higher value",-48.5%
same,inhibition,"[12]; measured here: combination with cisplatin, at 5 µM, stronger effect = higher value",8.75%
same,inhibition,"[13]; BGB combo, at 5 µM",-36.1%
same,inhibition,[13]; at 0.5 µM,-26.4% (inactive)
same,inhibition,"[13]; cisplatin combo, at 5 µM",-41.4%
same,inhibition,[13]; [24],-15.2%
same,inhibition,[13]; [25],-29%
same,inhibition,"[13]; single agent, at 5 µM",-25%
same,inhibition,"[14]; BGB IC20 combo, at 0.005 µM",-28.4%
same,inhibition,"[14]; BGB IC40 combo, at 0.005 µM",4.64%
same,inhibition,"[14]; BGB IC40 combo, at 0.05 µM",-16%
same,inhibition,[14]; at 0.5 µM,-34.9% (inactive)
same,inhibition,"[14]; cisplatin combo, at 0.05 µM",-16%
same,inhibition,"[14]; cisplatin combo, at 0.5 µM",-47.3%
same,inhibition,"[14]; cisplatin combo, at 5 µM",-19.4%
same,inhibition,"[14]; measured here: 5 uM single agent, at 5 µM",1.51%
same,inhibition,[15]; at 0.5 µM,-25.1% (inactive)
same,inhibition,[15]; [23],-36.1%
same,inhibition,[15]; [26],-57.3%
same,inhibition,"[15]; measured here: combination with cisplatin, at 5 µM",-48.3%
same,inhibition,[16]; at 0.5 µM,-37.4% (inactive)
same,inhibition,"[16]; measured here: with BGB IC20, at 0.5 µM",-54.6%
same,inhibition,"[16]; measured here: with BGB IC20, at 5 µM",-21.7%
same,inhibition,"[16]; measured here: with cisplatin IC20, at 0.5 µM",-36%
same,inhibition,"[16]; measured here: with cisplatin IC20, at 5 µM",-38.1%
same,inhibition,"[16]; single agent, at 5 µM",-29.1%
same,inhibition,[17]; at 0.5 µM,-2.64% (inactive)
same,inhibition,"[17]; measured here: BGB combination, at 0.5 µM",-2.65%
same,inhibition,"[17]; measured here: BGB combination, at 5 µM",-11.8%
same,inhibition,"[17]; measured here: cisplatin combination, at 0.5 µM",-12.6%
same,inhibition,"[17]; measured here: cisplatin combination, at 5 µM",0.559%
same,inhibition,[18]; at 0.5 µM,-8.65% (inactive)
same,inhibition,"[18]; cisplatin combination, at 0.5 µM",-22.2%
same,inhibition,"[18]; cisplatin combination, at 5 µM",-55.6%
same,inhibition,"[18]; measured here: BGB IC40 combination 0.05 uM, at 0.05 µM",17%
same,inhibition,"[18]; single agent, at 5 µM",-11.5%
same,inhibition,[19]; at 0.5 µM,-9.43% (inactive)
same,inhibition,"[19]; cisplatin combo, at 5 µM",-32.6%
same,inhibition,"[19]; measured here: BGB IC40 combination, at 0.05 µM",-2.04%
same,inhibition,[19]; [26],-6.22%
same,inhibition,"[19]; single agent, at 5 µM",-9.57%
same,inhibition,[20]; at 0.5 µM,-22.8% (inactive)
same,inhibition,[20]; [24],-40.5%
same,inhibition,[20]; [25],-13.9%
same,inhibition,"[20]; single agent, at 0.05 µM",-3.12%
same,inhibition,"[20]; single agent, at 5 µM",-18.2%
